Screening data (PubChem)
SENP8 block-1 = SENP8 protease inhibitors, primary screen, biochemical, luminescence; Sentrin-specific protease 8 (Homo sapiens), Q96LD8; purified SENP8, Z-RLRGG-aminoluciferin cleavage; inhibition, % at 10 µM; 330,000 tested, 1.2% active; AID 2540, 2010; in the data active = inhibition above about 50%
Target sequence (Q96LD8 whole entry, looked up): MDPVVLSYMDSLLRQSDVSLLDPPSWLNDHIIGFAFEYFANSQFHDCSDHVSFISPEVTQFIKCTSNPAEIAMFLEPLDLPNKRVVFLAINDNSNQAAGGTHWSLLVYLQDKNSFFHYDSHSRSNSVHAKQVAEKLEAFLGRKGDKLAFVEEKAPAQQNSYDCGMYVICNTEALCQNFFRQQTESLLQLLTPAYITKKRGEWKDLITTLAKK
SENP6 inh = SENP6 protease inhibitors, primary screen, biochemical, luminescence, uHTS; Sentrin-specific protease 6 (Homo sapiens), Q9GZR1; AID 2599, 2010; 330,000 tested, 1.8% active; Recombinant SENP6 catalytic domain, aminoluciferin luminescence; inhibition, % at 10 µM;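 active = inhibition above about 50% at the single tested dose, limit read from the data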
SENP7 block = SENP7 protease inhibitors, primary screen, biochemical, luminescence, uHTS | Sentrin-specific protease 7 (Homo sapiens), Q9BQF6 | recombinant SENP7, Z-RLRGG-aminoluciferin luminescence, 40 min | inhibition, % at 5 µM | 330,000 tested, 1.5% active;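 active = inhibition above about 50% at the single test dose, limit read from the data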
Platelet DG rel = inhibitors of platelet dense granule secretion, primary screen, cell-based, MLPCN, human platelets; human platelet-rich plasma, SFLLRN dense granule ATP release, luminescence; inhibition, %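 (compounds screened at 7.5 µM in platelet-rich plasma)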; 300,000 tested, 0.22% active; AID 1663, 2009;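 active = mean replicate score, as percent of positive control, at or above 50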
SENP8 block-2 = human SENP8 protease inhibitors, primary screen, biochemical, fluorescence, Nedd8 protein substrate, uHTS; Sentrin-specific protease 8 (Homo sapiens), Q96LD8; recombinant SENP8; inhibition, % at 20 µM; 360,000 tested, 0.64% active; AID 602440, 2012; in the data active = inhibition mostly above about 40%, no sharp cut-off; inactive = mostly below about 27%
HSP90 inh = HSP90 inhibitors, primary screen, cell lysate, luminescence. 290,000 tested, 0.91% active. Rabbit reticulocyte lysate, luciferase refolding luminescence, 3 h. inhibition, % at 5.6 µM. Heat shock protein HSP 90 (rabbit reticulocyte lysate; luciferase refolding). AID 1789, 2009;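 active = inhibition above the screen-wide mean plus 3 SD, computed separately per campaign, cut at about 16% in these data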;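 note: inhibitors lower the luminescence because luciferase stays unfolded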
SENP8 conf = SENP8 protease inhibitors, retest, confirmation, biochemical, luminescence, single concentration; shares compounds with SENP7 block; Recombinant SENP8, Z-RLRGG-aminoluciferin luminescence, 60 min; inhibition, % at 12.5 µM; 6,200 tested, 40% active;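 active = mean inhibition across replicates above about 50%, limit read from the data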
SENP6 confirm = SENP6 protease inhibitors, confirmation, biochemical, luminescence, single concentration | 6,200 tested, 58% active | shares compounds with SENP7 block | AID 488915, 2010 | recombinant SENP6, Z-RLRGG-aminoluciferin luminescence | inhibition, % at 12.5 µM
SENP7 confirm = SENP7 protease inhibitors, retest, confirmation, biochemical, luminescence, single concentration; 6,200 tested, 69% active; shares compounds with SENP7 block; recombinant SENP7, Z-RLRGG-aminoluciferin luminescence, 40 min; inhibition, % at 12.5 µM; AID 488917, 2010
Casp3 SENP sel = caspase-3 protease inhibitors, confirmation, selectivity assay for SENP inhibitor project, biochemical, single concentration. shares compounds with SENP7 block. purified caspase-3, Z-DEVD-aminoluciferin luminescence, 60 min. inhibition, % at 12.5 µM. 6,200 tested, 60% active;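 active = mean inhibition above about 50%, limit read from the data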
Target sequence (P42574 28-227 limits assumed): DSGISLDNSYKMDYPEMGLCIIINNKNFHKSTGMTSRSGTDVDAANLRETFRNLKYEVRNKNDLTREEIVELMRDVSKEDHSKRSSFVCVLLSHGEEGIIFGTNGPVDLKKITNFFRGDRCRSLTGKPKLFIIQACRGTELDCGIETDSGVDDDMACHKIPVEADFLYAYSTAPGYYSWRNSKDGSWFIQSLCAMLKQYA
Luc interf = interferes with luciferase luminescence in SENP counter-screen; shares compounds with SENP7 block; 6,200 tested, 39% active; inhibition, % at 12.5 µM; Pre-incubated SENP8/Z-RLRGG-aminoluciferin, luciferase luminescence interference;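 active = mean inhibition above about 50% when retested at one dose, limit read from the data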
Of the large screens only hits and unclear results are named; the others gave an inactive call (follow-up assays come after a bar, where shown). This is a sample that favours compounds with a hit; in the whole collection about 2.8% have one here.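 Rule for the calls, unless noted: active = mean inhibition above about 50% in the one-dose retest (limit read from the data); inactive = the rest.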

COc1ccc(CN2CCNC(=O)C2CC(=O)N(C)C2CCCCC2)cc1OC (stereo not given)	none (no result: SENP8 block-1, SENP6 inh, SENP7 block, Platelet DG rel, HSP90 inh)
Cc1cccc(/C(N)=N/OC(=O)c2cccs2)c1	SENP8 block-1 91, SENP6 inh 88, SENP7 block 97 | SENP8 conf 95 | SENP6 confirm 96 | SENP7 confirm 101 | Casp3 SENP sel 97 | Luc interf 96
Cc1[nH]c(=O)[nH]c(=O)c1/C=N/NC(=O)CCCCCNC(=O)OC(C)(C)C	none
O=C(c1ccco1)N1CCN(C(=O)c2cn(-c3ccccc3)nc2-c2ccccc2)CC1	none (no result: Platelet DG rel, HSP90 inh)
NC(=S)N=Nc1c(O)n(CCCl)c2ccccc12	none
COc1ccccc1N(C)S(=O)(=O)c1ccc(C(=O)OCC(=O)N2CCCCCC2)cc1	none
O=C(Nc1ccc2oc(-c3ccccc3Cl)nc2c1)c1ncn[nH]1	SENP6 inh 52.1 | SENP8 conf inactive | SENP6 confirm inactive | SENP7 confirm inactive | Casp3 SENP sel inactive | Luc interf inactive
CO/N=C(/C(=O)N[C@@H]1C(=O)N2C(C(=O)O)=CCS[C@H]12)c1cnc(N)s1	none (no result: SENP8 block-1, SENP6 inh, SENP7 block)
O=C(CCc1nnc2ccc(NCc3ccco3)nn12)N1CCN(c2ccccc2)CC1	none
CCN(Cc1ccccc1)C(=O)c1cc2c(OC)c(OC)c(OC)cc2[nH]1	none
N#Cc1ccc(C(=O)Nc2nnc(-c3ccccn3)o2)cc1	SENP8 block-1 51, SENP6 inh 69, SENP7 block 58 | SENP8 conf 64 | SENP6 confirm 60 | SENP7 confirm 89 | Casp3 SENP sel 86 | Luc interf 56
Cc1ccc(-c2csc(NC(=O)c3cccc(C)c3)c2C(=O)O)cc1	SENP8 block-1 92, SENP6 inh 97, SENP7 block 69 (no result: HSP90 inh) | SENP8 conf inactive | SENP6 confirm 96 | SENP7 confirm 100 | Casp3 SENP sel 91 | Luc interf 84
COC(=O)c1cccc(CSc2nc3ccccc3[nH]2)c1	SENP6 inh 65, SENP7 block 72 | SENP8 conf inactive | SENP6 confirm 50 | SENP7 confirm 83 | Casp3 SENP sel 64 | Luc interf 68
N/C(=N\OC(=O)c1ccccc1)c1cccnc1	SENP7 block 56 | SENP8 conf inactive | SENP6 confirm inactive | SENP7 confirm 61 | Casp3 SENP sel 72 | Luc interf inactive
COc1cccc(CNc2cnc3ccccc3c2)c1O	SENP6 inh 60 | SENP8 conf inactive | SENP6 confirm inactive | SENP7 confirm 77 | Casp3 SENP sel inactive | Luc interf 61
Cc1cccc(NC(=S)c2nc3ccccc3s2)c1	SENP8 block-1 84, SENP6 inh 65, SENP7 block 90 | SENP8 conf 62 | SENP6 confirm 83 | SENP7 confirm 90 | Casp3 SENP sel 74 | Luc interf inactive
COc1cccc(-c2nnc(NC(=O)c3cccc(F)c3)o2)c1	SENP8 block-1 56, SENP6 inh 60 (no result: HSP90 inh) | SENP8 conf inactive | SENP6 confirm inactive | SENP7 confirm inactive | Casp3 SENP sel inactive | Luc interf inactive
Cc1ccc(C2=C/C(=C/c3cccs3)C(=O)O2)cc1	SENP6 inh 74, SENP7 block 71 | SENP8 conf inactive | SENP6 confirm inactive | SENP7 confirm inactive | Casp3 SENP sel inactive | Luc interf inactive
c1ccc(C2=NNC(=NCc3ccc4c(c3)OCO4)SC2)cc1	none
COc1cccc(/C=N/Nc2ccc(C(=O)O)cc2)c1O	SENP8 block-1 98, SENP6 inh 99, SENP7 block 99, Platelet DG rel 95, HSP90 inh 95 | SENP8 conf 99 | SENP6 confirm 100 | SENP7 confirm 102 | Casp3 SENP sel 98 | Luc interf 97
COc1ccc(-c2nnc(-c3ccccc3O)o2)cc1	SENP8 block-1 83.6, SENP6 inh 80.5, SENP7 block 93.0 | SENP8 conf 51.1 | SENP6 confirm inactive | SENP7 confirm 66.8 | Casp3 SENP sel 56.2 | Luc interf inactive
CCc1ccc(NC(=O)c2n[nH]c(=O)c3ccccc23)cc1	none
COc1ccc(S(=O)(=O)Nc2ccc(-n3cccc3)cc2)cc1	none
CCOC(=O)c1sc(N/N=C/c2ccccc2)nc1C	none
COc1ccc(CSc2nc3ccccc3[nH]2)cc1	SENP8 block-1 88, SENP6 inh 96, SENP7 block 94 (no result: Platelet DG rel) | SENP8 conf 92 | SENP6 confirm 94 | SENP7 confirm 100 | Casp3 SENP sel 92 | Luc interf 93
COc1ccc2oc(=O)c(-c3csc(Nc4ccc(O)cc4)n3)cc2c1	none
Cc1ccc(/C=C2\OC(=O)c3ccccc32)cc1	SENP8 block-1 56, SENP6 inh 68, SENP7 block 86 | SENP8 conf inactive | SENP6 confirm inactive | SENP7 confirm inactive | Casp3 SENP sel inactive | Luc interf inactive
O=C(Nc1cccc(Cl)c1)c1ccc2sc([C@H]3C[C@H](O)[C@@H](CO)O3)nc2c1	none (no result: SENP8 block-1, SENP6 inh, SENP7 block, Platelet DG rel, HSP90 inh)
Cc1[nH]n2c(=O)c3c(nc2c1-c1ccc(Cl)cc1)CCC3	none
O=C(NC1CCCCCC1)c1cc2ccccc2oc1=O	SENP6 inh 72.8, SENP7 block 56.4 | SENP8 conf 50.5 | SENP6 confirm 59.5 | SENP7 confirm 68.3 | Casp3 SENP sel 63.3 | Luc interf inactive
O=C(N/N=C/c1ccc(OC(=O)c2cccs2)cc1)c1ccccn1	SENP7 block 74 | SENP8 conf inactive | SENP6 confirm inactive | SENP7 confirm inactive | Casp3 SENP sel inactive | Luc interf inactive
CCc1ccc2oc(C(=O)Nc3cccnc3)c(C)c2c1	SENP6 inh 64, SENP7 block 69 | SENP8 conf inactive | SENP6 confirm 67 | SENP7 confirm 92 | Casp3 SENP sel 55 | Luc interf inactive
CCOc1ccc(/C=C2\CCC(C3CCCC3)C2=O)cc1OC (stereo not given)	none
